TbREL1 primary: TbREL1 inhibition, primary screen; inhibition, % at 9.66 µM; TbREL1 RNA ligation, FRET fluorescence; AID 1117264; P86926; 89,000 compounds, 0.49% hits;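 active means inhibition above the mean inhibition across all screened compounds plus 3 SD, cut at about 11% in these data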;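 further: 0% = plate median of test wells and 100% = NSC42067 control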
Target sequence (P86926 whole entry, looked up): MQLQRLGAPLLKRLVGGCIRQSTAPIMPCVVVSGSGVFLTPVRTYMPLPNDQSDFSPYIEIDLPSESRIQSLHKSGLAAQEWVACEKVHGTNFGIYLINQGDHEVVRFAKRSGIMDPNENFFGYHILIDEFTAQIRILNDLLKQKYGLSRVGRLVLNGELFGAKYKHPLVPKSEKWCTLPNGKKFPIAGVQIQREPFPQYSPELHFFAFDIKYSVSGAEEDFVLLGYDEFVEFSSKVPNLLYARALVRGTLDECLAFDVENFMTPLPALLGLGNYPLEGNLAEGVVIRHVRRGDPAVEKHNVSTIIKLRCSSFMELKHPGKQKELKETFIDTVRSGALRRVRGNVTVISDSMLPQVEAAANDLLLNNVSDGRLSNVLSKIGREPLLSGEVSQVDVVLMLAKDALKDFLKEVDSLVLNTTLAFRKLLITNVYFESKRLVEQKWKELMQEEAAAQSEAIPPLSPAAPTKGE
TbREL1 conf: TbREL1 inhibition, confirmation; shares compounds with TbREL1 primary; TbREL1 RNA ligation, FRET fluorescence; inhibition, % at 9.66 µM; 390 compounds, 37% hits;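 active means mean inhibition across replicates above a set limit taken from the earlier primary screen, cut at about 11% in these data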;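 further: 0% = REL1 with substrate and DMSO and 100% = REL1 plus control inhibitor NSC42067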
* marks the source's active call; other numbers are inactive results. Only a selection was taken, and hits are over-represented in it overall.

SMILES	TbREL1 primary	others
COC(=O)C1=C(C)N(Cc2ccc(Cl)cc2)C(=S)NC1c1ccc(OC)cc1 (stereo unspecified)	-3
Brc1ccc2nc(C3CCCCC3)c(CC3CCCCC3)n2c1	11*	TbREL1 conf=9
COc1ccc(CN2C(=O)[C@@](O)(c3cccn3C)c3cc(Br)ccc32)cc1	-5
Cc1ccc2nc(N(CCCN(C)C)C(=O)c3ccc(S(=O)(=O)N4CCc5ccccc5C4)cc3)sc2c1	0
COC(=O)[C@]12C[C@H](CC(=O)NCCCCc3ccccc3)C(=O)N(Cc3ccc(Cl)cc3Cl)C1=C[C@H](C(C)C)O[C@@H]2C1CC1	3
O=C(CCNC(=O)c1ccc(Cl)cc1)Nc1ncccc1O	19*	TbREL1 conf=1
O=c1cc(CN2CCCc3ccccc32)nc2sccn12	3
O=C(OCC#CCSc1nnc(-c2cccc3ccccc23)o1)c1ccc(OC(F)(F)F)cc1	4
CC(C)[C@H]1/C(=C/C2CC2)N2C(=O)C[C@H](c3ccccc3)N=C2N1C	-5
Cc1ccccc1NC(=O)c1ccccn1	1
O=C(O)c1ccc(CSc2nnc(-c3ccncc3)n2-c2ccc(Br)cc2)cc1	9
COc1cc(C(=O)O)ccc1OCc1ccccc1	3
COc1ccc(-c2nnc(SCC(=O)N/N=C\C=C/c3ccco3)n2-c2ccc(C)cc2)cc1	-5
O=C(O)COCc1nc2ccccc2s1	12*	TbREL1 conf=7
O=C(NN1C(=O)CSC1=S)C(=O)NN1C(=O)CSC1=S	38*	TbREL1 conf=19*
Cc1ccc(NC(=O)Cn2nnc(-c3ccccc3F)n2)cc1C	7
CN(C(=O)COC(=O)c1cccs1)c1c(N)n(Cc2ccccc2)c(=O)[nH]c1=O	-1
CCN(Cc1ccccc1)S(=O)(=O)c1ccc(C(=O)N(CCCN(C)C)c2nc3cc(C)cc(C)c3s2)cc1	15*	TbREL1 conf=7
O=C(/C=C/c1ccc(Cl)cc1)NCCc1ccccc1	0
C(C#CCCCCCCCCC[n+]1ccccc1)#CCCCCCCCCC[n+]1ccccc1	11*	TbREL1 conf=24*
CCSc1nnc(NC(=O)CSC2=NN3CCCC(=O)N=C3S2)s1	15*	TbREL1 conf=1
CC(C)CNC(=O)OCc1cn(Cc2ccc(F)cc2F)nn1	0
CC(C)NC(=O)CCCn1cc([N+](=O)[O-])cn1	3
O=C(O)c1cc(N/N=C/c2ccc(-c3ccc(F)cc3)o2)ccc1Cl	-5
Cc1nc(S/C(=C\c2ccc(-c3ccc(C(=O)O)c(Cl)c3)o2)C(=O)O)n[nH]1	58*	TbREL1 conf=23*
SMILES	TbREL1 primary	others
O=[N+]([O-])c1ccc2[nH]nc(-c3ccccc3)c2c1	4
COCC(=O)N[C@H]1C[C@@H]2O[C@@H](CO)CC[C@@H]2O[C@@H]1CCc1ccc(-c2ccccc2)cc1	0
Cc1ccc(C)c(OCCCNCc2ccccc2)c1	10
CN(C)CCCN(C(=O)c1ccc(C(=O)c2ccccc2)cc1)c1nc2cc3c(cc2s1)OCCO3	12*	TbREL1 conf=8
O=C(Nc1ccccc1)N1CCCN(c2ccc(C(F)(F)F)cc2[N+](=O)[O-])CC1	0
CN(Cc1ccccc1)C(=O)OCc1cn(Cc2cccc(C(F)(F)F)c2)nn1	-1
COC(=O)C1=C(C)N(CCCC(=O)O)C(=O)NC1c1ccc2c(c1)OCO2 (stereo unspecified)	2
COC(=O)CCc1c[nH]c2ccc([N+](=O)[O-])cc12	4
Cc1n[nH]c(C)c1NC(=O)CN1CCN(S(=O)(=O)c2ccc(C(F)(F)F)cc2)CC1	11*	TbREL1 conf=4
CC(C)(C)C(=O)CSc1nnc(SCc2cccc3ccccc23)s1	5
Cc1nnc(SCC(=O)NC2CCCc3c2cnn3-c2ccc(F)cc2F)o1 (stereo unspecified)	-1
O=C(CN1CCCCC1)Nc1ccc(S(=O)(=O)N2CCCCCC2)cc1	-3
COc1ccc(-c2nn3cnnc3s2)cc1OC	11*	TbREL1 conf=4
O=C(Nc1ccccc1)N1CCN(CCc2ccccc2)CC1	-3
CCOc1ccc(C(=O)Cc2ccc3oc(C(=O)O)cc3c2)c(O)c1	-2
O=C(NCC(c1ccccc1)c1ccccc1)[C@H](Cc1ccccc1)NC1(C(=O)NC2CCCCC2)CCCCCC1	12*	TbREL1 conf=0
O=C(c1cccnc1)N1CCN(Cc2cccc(Br)c2)CC1	11*	TbREL1 conf=6
O=C(CSc1nc2ccccc2nc1N1CCOCC1)N1CCN(S(=O)(=O)c2cccc([N+](=O)[O-])c2)CC1	0
CCOC(=O)[C@@H](NC(=O)[C@@H]1CC=C[C@@H]2CCN(Cc3ccc(Cl)cc3)C(=O)[C@@H]21)C(C)C	0
Cc1ccc(CNc2cnccn2)cc1	0
O=C(CSc1nnc(-c2cccs2)o1)c1ccc2c(c1)OCO2	2
CCCCn1nnnc1C1c2ccccc2OCC(=O)N1Cc1ccc2c(c1)OCO2 (stereo unspecified)	1
CCOC(=O)[C@@]12CCCC3=C1N(CCC3)C(=O)[C@H]2CC(=O)NCc1cccc(C(F)(F)F)c1	3
O=c1c(-c2ccc(O)cc2)coc2cc(OC3OC(CO)C(O)C(O)C3O)cc(O)c12 (stereo unspecified)	0
O=C(O)CCCc1nc2ccccc2s1	0
SMILES	TbREL1 primary	others
Nn1c(SCC(=O)Nc2ccccc2-c2ccccc2)nnc1-c1cc(-c2ccc(Cl)cc2)n[nH]1	4
O=C(Cc1ccc2c(c1)OCO2)N1CCC(n2nc(-c3ccccc3)oc2=O)CC1	0
CN(C(=O)c1ccccc1C(=O)OCC(=O)NCc1cccs1)C1CCCCC1	-2
OC(COC(c1ccc(Cl)cc1)c1ccc(Cl)cc1)CN1CCCC1 (stereo unspecified)	5
CC(C)[C@H](NC(=O)N1CCOCC1)C(=O)N1CCC[C@H]1C(=O)NCc1ccccc1	5
COc1ccc(N2CCN(CCNS(=O)(=O)c3cccs3)CC2)cc1	-5
CCN(C(=O)COC(=O)c1cc(OC)c(OC)cc1[N+](=O)[O-])C1CCS(=O)(=O)C1 (stereo unspecified)	0
Cc1ccc(-n2c(SCC(=O)Nc3ccc(OCc4ccccc4)cc3)nnc2-c2ccco2)cc1	1
COc1ccc(-c2cc(-c3ccccc3)nc(SCC(=O)Nc3nccs3)c2C#N)cc1	-1
COc1ccc(C(=O)CSc2nnc(-c3ccc(C(C)(C)C)cc3)n2C)cc1	1
CC1CCN(c2ccc(C(=O)O)cc2NS(=O)(=O)c2ccccc2[N+](=O)[O-])CC1	-4
CCCNC(=O)C/C(C)=N/NC(=O)C(=O)Nc1ccccn1	2
O=C(NNS(=O)(=O)c1ccc(F)cc1F)C1Cc2c(ccc3ccccc23)O1 (stereo unspecified)	3
CC(=O)Nc1sc2c(c1-c1cc3ccccc3o1)CCNC2	5
O=C(CSc1nnc(NC(=O)c2ccco2)s1)Nc1ccc(F)cc1	4
CC(C)(N[C@@H](Cc1c[nH]c2ccccc12)C(=O)NCC(c1ccccc1)c1ccccc1)C(=O)NC1CCCCC1	-4
Cc1ccc(N2C(=O)c3ccc(N)cc3C2=O)cc1C	5
O=C(NCCc1c[nH]c2ccccc12)OCc1cn(Cc2cc(F)ccc2F)nn1	-6
Cc1cc(C)cc(N(CC(=O)NC2CCC(C)CC2)S(=O)(=O)c2ccc(C(C)(C)C)cc2)c1 (stereo unspecified)	1
